# Compound activity: PubChem, several laboratories
# Tat transport = E. coli Tat export inhibitors, primary screen, MC4100, TorA-mCherry reporter, fluorescence, single point | inhibition, % at 10 µM | actives 0.036% (n = 340,000);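 active = mean replicate inhibition at least 50% and at least half of replicates individually reaching 50%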;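 note: exported cargo escapes ClpAP degradation while cytoplasmic cargo is degraded and loses fluorescence; 0% = median of neutral control wells and 100% = median of NaSCN control wells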
# phage Ecoli inh = growth loss of phage-infected E. coli, primary screen, RecBCD inhibitor project, absorbance, with phage, HTS; inhibition, % at 11.9 µM; actives 0.26% (n = 360,000); AID 651602, 2012; in the data active = inhibition above about 11%
# AddAB inh = growth inhibition of E. coli expressing H. pylori AddAB, primary screen, AddAB inhibitor project, absorbance | inhibition, % at 11.9 µM | actives 0.29% (n = 330,000); in the data active = inhibition above about 12%;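 note: 0% = vehicle wells of infected cells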
# E coli growth-1 = E. coli V3065 growth inhibition, primary screen, counter-screen for AddAB inhibitor project, absorbance, OD600; 18 h; inhibition, % at 11.9 µM; actives 0.27% (n = 330,000);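 active = inhibition above the campaign's mean inhibition across all tested compounds plus 3 SD, cut at about 9.9% in these data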;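 note: uninfected addAB+ strain grown without phage in ampicillin broth; 0% = DMSO wells and 100% = ciprofloxacin 0.95 µg/ml wells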
# E coli growth-2 = E. coli growth inhibition, primary screen, OD600 | Escherichia coli growth, 23 h; stronger effect = lower value | OD600 absorbance (test concentration not listed) | AID 1053175, 2014 | actives 0.21% (n = 330,000);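 active = OD600 absorbance below the run mean of sample wells minus 3.6 SD, in any replicate, cut at about 0.56 in these data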
# AddAB confirm = growth loss of phage-infected E. coli expressing H. pylori AddAB, confirmation, AddAB inhibitor project, absorbance, E. coli V3065, T4 phage, triplicate; shares compounds with AddAB inh; OD; T4 phage with gene 2 nonsense mutations; inhibition, % at 11.9 µM; actives 64% (n = 880); AID 488942, 2010;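 active = mean inhibition above a set limit taken from the earlier primary screen, cut at about 13% in these data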;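 note: higher means less bacterial growth since AddAB block lets phage replicate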
# RecBCD counter = growth loss of RecBCD+ E. coli with mutant T4 phage, counter-screen for AddAB inhibitor project, absorbance, V66 E. coli. shares compounds with AddAB inh. OD growth. inhibition, % at 11.9 µM. actives 73% (n = 880). AID 488955, 2010;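 active = mean inhibition above the mean of solvent-only control wells plus 3 SD, cut at about 4% in these data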;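 note: optical density read after an 18 h incubation at 37 °C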
# bact viab count = bacterial viability inhibition counter-screen, confirmation, counter-screen for AddAB inhibitor project, absorbance; absorbance (AddAB counterscreen); actives 35% (n = 880); inhibition, % at 11.9 µM; shares compounds with AddAB inh; in the data active = inhibition above about 25%
# * = called active by the depositor; . = no result given. An excerpt weighted towards active compounds, which were near 0.5% of everything screened.
SMILES,Tat transport,phage Ecoli inh,AddAB inh,E coli growth-1,E coli growth-2,AddAB confirm,RecBCD counter,bact viab count
CCOC1OC(C(N)=O)=CC(c2cn(C(C)=O)c3ccccc23)C1CCCO (stereo unspecified),.,.,.,.,0.7,.,.,.
Cc1ccc(-c2noc(N=O)c2NO)cc1,-15,5,24*,19*,0.61,33*,7.9*,31*
COc1ccc(CN2C(CC(=O)O)c3cc(C(F)(F)F)ccc3S2(=O)=O)cc1 (stereo unspecified),.,.,.,.,0.68,.,.,.
O=C(Cn1cc(C(=O)c2ccco2)c2ccccc21)Nc1ccccc1F,-5,10,13*,11*,0.66,11,11*,11
CCOC(=O)c1cn(CC)c2cc(N3CCOCC3)c(F)cc2c1=O,6,7,58*,53*,0.54*,70*,-1,15
CCOC(=O)C(CC)Sc1nc2c(cnn2-c2ccc(F)cc2)c(=O)[nH]1 (stereo unspecified),2,1,1,0,0.64,.,.,.
Cc1onc(-c2ccccc2Cl)c1C(=O)NN=C(N)COc1ccc(Cl)cc1,.,.,.,.,0.68,.,.,.
c1ccc(N2CCN(c3nc(NCc4ccco4)c4ccccc4n3)CC2)cc1,0,2,7,0,0.7,.,.,.
Cc1cc(C=C(C#N)C(=O)Nc2ccccc2)c(C)n1-c1cccnc1,.,.,.,.,0.72,.,.,.
CCCc1[nH]nc2c1C1(C(=O)N(CC)c3ccccc31)C(C#N)=C(N)O2 (stereo unspecified),-5,.,17*,26*,0.7,-4,-1,-4
CC(O)C1CNC(=O)C(=O)N1CCc1cc(C(F)(F)F)cc(C(F)(F)F)c1 (stereo unspecified),.,.,.,.,0.67,.,.,.
Fc1ccccc1-n1cn[nH]c1=S,4,3,95*,53*,0.65,1,-1,-1
NC1=NCC(Cc2ccccc2)N1CCc1cccc(F)c1 (stereo unspecified),.,.,.,.,0.64,.,.,.
Cc1cc(NN=Cc2ccncc2)nc2ccccc12,.,.,.,.,0.63,.,.,.
Cc1cc(C(=O)NN=C2CC(C)CC(C)(C)C2)c(C)o1 (stereo unspecified),.,.,.,.,0.69,.,.,.
O=C(NC(=S)NNC(=O)c1ccccc1O)c1ccco1,-1,6,14*,2,0.37*,17*,17*,37*
O=Nc1ccc(O)c2ncccc12,5,2,12*,12*,0.4*,98*,3,17
CCn1cc(C(=O)NCCC(C)C)c(=O)c2cc(F)c(N3CCN(C(=O)c4ccco4)CC3)cc21,3,3,26*,16*,0.15*,99*,2,36*
CCOC(=O)N1CCC(N2C(=O)c3ccccc3C2Nc2cc(C)cc(C)c2)CC1 (stereo unspecified),2,1,4,0,0.71,.,.,.
CC(=O)OCC1=CC2OC(=O)C3=COC(OC4OC(CO)C(O)C(O)C4O)C1C32 (stereo unspecified),.,.,.,.,0.71,.,.,.
CCOC(=O)N1CCN(c2c(NCCCN3CCCCCC3)c(=O)c2=O)CC1,-2,3,12*,5,0.75,0,1,-2
CCn1nnnc1SCC(=O)NCc1ccc2c(c1)OCO2,-1,1,21*,13*,0.77,-5,-2,-5
C/C(=C\C(=O)OCCCCCCCCC(=O)O)C[C@@H]1OC[C@H](C[C@@H]2O[C@H]2[C@@H](C)[C@H](C)O)[C@@H](O)[C@H]1O,128*,10,18*,6,.,7,18*,2
Cc1ccc(-c2oc3ccccc3c(=O)c2O)cc1,6,4,13*,13*,0.72,14*,14*,10
O=Cc1ccc(OCc2cccc(C(F)(F)F)c2)cc1O,-4,10,13*,12*,0.61,8,9.5*,6
SMILES,Tat transport,phage Ecoli inh,AddAB inh,E coli growth-1,E coli growth-2,AddAB confirm,RecBCD counter,bact viab count
Cc1ccc(OCC(=O)Nc2cc(C)on2)c([N+](=O)[O-])n1,1,6,19*,15*,0.69,42*,6.7*,26*
COc1ccc(S(=O)(=O)N(C)CC2Oc3c(NC(=O)c4ccncc4)cccc3C(=O)N(C(C)CO)CC2C)cc1 (stereo unspecified),.,.,.,.,0.7,.,.,.
COC(=O)C1CC1C(NS(=O)(=O)c1ccc2ccccc2c1)c1ccccc1 (stereo unspecified),.,.,.,.,0.69,.,.,.
CCn1cc(C(=O)NCc2ccc3c(c2)OCO3)c(=O)c2cc(F)c(N3CCN(C(=O)c4ccco4)CC3)cc21,30,10,97*,91*,0.052*,99*,10*,98*
N#Cc1ccc(-c2nc3ccc(Br)cc3c(=O)n2O)cc1,-2,-2,-1,-2,0.65,.,.,.
COc1ccc(S(=O)(=O)N/N=C\c2ccc([N+](=O)[O-])o2)c(OC)c1,-21,10,30*,24*,.,100*,8.3*,40*
Fc1cccc(NC(=S)NCc2ccccc2Cl)c1,-4,9,19*,11*,0.62,33*,26*,33*
CCN(Cc1ccccc1)C(=O)Cn1cc2c(n1)CCCC2,-5,2,12*,3,0.72,1,0,-4
COC(=O)c1cccc(C23CC4(C2)C(CN(Cc2ccc(C(F)(F)F)cc2)C4c2ccccc2)C3c2ccc(Cl)nc2)c1 (stereo unspecified),.,.,.,.,0.75,.,.,.
COc1ccccc1CNC(=O)c1cc(S(=O)(=O)N2CCCC2)cn1C,-3,4,100*,99*,0.71,-3,0,-2
CC=CC(=O)Nc1cccc(C2=NOC3(C2)CC(C(N)=O)N(C(=O)c2ccccc2)C3)c1 (stereo unspecified),.,.,.,.,0.72,.,.,.
O=C(NNC(=O)C1CCN(S(=O)(=O)c2ccccc2C(F)(F)F)CC1)c1ccccc1O,-24,9,14*,10,0.69,13*,8.8*,11
O=C(N/N=C\c1c(O)ccc2ccccc12)c1ccc(O)cc1,3,0,6,-3,.,.,.,.
COc1ccc(C(=O)NC(=S)NNC(=O)c2ccccc2C)cc1,-10,-1,-3,-5,0.68,.,.,.
Oc1cccc(C=NN2CCCCC2)c1O,.,.,.,.,0.68,.,.,.
O=C(O)CC1S/C(=N/N=Cc2ccc(-c3ccccc3[N+](=O)[O-])o2)NC1=O (stereo unspecified),.,.,.,.,0.69,.,.,.
